# Data from PubChem BioAssay (NCI).
# This is part of a sample that, as a whole, favours compounds with a hit. Of some 83,000 tested, about 20% had one in any assay.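 How to read the values: 0–100, growth inhibition (40 = 60% inhibited); 0, no net growth; -100 to 0, cell death (-40 = 40% of starting cells died; -100 = all dead).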 Values without a mark were called inactive. The source made the active and inactive calls. How the source made its calls: active means growth percent below 10; inactive means the rest.
# Columns and labels:
# Assay in all cases: NCI-60 one-dose screen, 48 h (100 = growth as untreated, 0 = no growth, -100 = all killed)
# DU-145 prostate = conditions: 10 µM unless noted
# K-562 leukemia = conditions: 10 µM unless noted
# MALME-3M melanoma = conditions: 10 µM unless noted
# MDA-MB-231 breast = conditions: 10 µM unless noted
# RXF 393 renal = conditions: 10 µM unless noted
# SF-268 CNS = conditions: 10 µM unless noted
# SF-295 CNS = conditions: 10 µM unless noted
# SF-539 CNS = conditions: 10 µM unless noted
# UACC-257 melanoma = conditions: 10 µM
# M14 melanoma = conditions: 10 µM unless noted
# HCT-15 colon = conditions: 10 µM unless noted
# HT29 colon = conditions: 10 µM unless noted
# SNB-75 CNS = conditions: 10 µM unless noted
# SNB-19 CNS = conditions: 10 µM unless noted
# U251 CNS = conditions: 10 µM unless noted
# PC-3 prostate = conditions: 10 µM unless noted
# SK-MEL-5 melanoma = conditions: 10 µM unless noted
# UACC-62 melanoma = conditions: 10 µM unless noted
# LOX IMVI melanoma = conditions: 10 µM unless noted
# SK-MEL-28 melanoma = conditions: 10 µM unless noted
SMILES,growth (DU-145 prostate),growth (K-562 leukemia),growth (MALME-3M melanoma),growth (MDA-MB-231 breast),growth (RXF 393 renal),growth (SF-268 CNS),growth (SF-295 CNS),growth (SF-539 CNS),growth (UACC-257 melanoma),growth (M14 melanoma),growth (HCT-15 colon),growth (HT29 colon),growth (SNB-75 CNS),growth (SNB-19 CNS),growth (U251 CNS),growth (PC-3 prostate),growth (SK-MEL-5 melanoma),growth (UACC-62 melanoma),growth (LOX IMVI melanoma),growth (SK-MEL-28 melanoma)
COc1ccc(Cn2cc3c(c2-c2ccccc2)CCCc2cnoc2-3)cc1[N+](=O)[O-],84.2%,17.8%,60.5%,75.2%,49.6%,78.5%,69.5%,70.5%,75.3%,51%,27.3%,40.8%,55.8%,75.6%,77.5%,69.5%,71.5%,52.1%,87.8%,76.9%
COc1cc(/C=C/C(=O)c2ccc(N3CCN(C)CC3)cc2)ccc1F,88.3%,7.19% (active),103%,103%,98.2%,97.8%,92.5%,65.6%,89.8%,73.6%,36.4%,46.5%,58%,66.9%,76.2%,61.5%,95.6%,88.6%,17.8%,–
O=C(Nc1cccc(-c2nc(-c3ccc(NC(=O)c4cccnc4)cc3Cl)no2)c1)Nc1ccc(NC(=O)C2CC2)c(C(F)(F)F)c1,-26.1% (active),1.44% (active),-78.6% (active),-59.5% (active),-82% (active),-23.2% (active),-81.1% (active),-86.9% (active),-45.5% (active),-53.3% (active),9.01% (active),-26.8% (active),-73.7% (active),-0.276% (active),-48% (active),-65.8% (active),-92.9% (active),-81.9% (active),-93.3% (active),-83.7% (active)
CCOC(=O)c1nn(-c2ccccc2)c(=O)c2c(N)c(C#N)c(-c3cccs3)cc12,88.3%,87.5%,88.4%,76.5%,59.9%,85.5%,64.4%,57.2%,93.5%,94.4%,87.6%,61.9%,-8.81% (active),70.5%,77.3%,79.9%,96.4%,85.8%,73%,99.9%
CNC(=O)c1cc(Oc2ccc3nc(NC(=O)c4ccc(CN5CCN(C)CC5)c(C(F)(F)F)c4)sc3c2)ccn1,79.3%,11.7%,-5.19% (active),77.5%,46.7%,74.6%,36%,25%,20.4%,0.73% (active),8.89% (active),16.1%,55.1%,75.9%,57.1%,47.3%,31.4%,56.3%,-28.2% (active),-38.1% (active)
C#C[C@]1(O)CC[C@H]2[C@@H]3CC=C4c5sc(Nc6cccc(Cl)n6)nc5CC[C@]4(C)[C@H]3CC[C@@]21C,24.5%,3.91% (active),-20.2% (active),9.05% (active),-57.4% (active),-16.5% (active),-70.2% (active),-60.2% (active),-64.3% (active),-22.8% (active),-66.9% (active),3.69% (active),-25% (active),-1.43% (active),4.83% (active),4.35% (active),-90.7% (active),-14.4% (active),–,–
CCOC(=O)/C(F)=C/C1CC1C1CCCCC1 (stereo unspecified),105%,117%,97.9%,98.6%,108%,102%,103%,94.3%,120%,98.9%,102%,111%,95.2%,98.5%,105%,102%,99.8%,95.5%,98%,100%
O=C(CN1CCN(c2cc(=O)n(-c3ccccc3)c3ccccc23)CC1)Nc1ccc([N+](=O)[O-])cc1,99.8%,71.4%,83.9%,77.2%,68.7%,89.7%,103%,91.7%,90.3%,99%,95.1%,105%,88%,87.1%,93.9%,84.7%,74.1%,63.4%,89.3%,–
N/C(=N\OC(=O)CSc1nc2ccccc2s1)c1ccc(Cl)cc1,105%,99.1%,105%,92%,122%,96.2%,104%,95.5%,104%,100%,101%,103%,88.7%,99.4%,96.8%,99.9%,100%,87.8%,99.7%,106%
COC(=O)Nc1ccc(-c2nc(-c3cccc(O)c3)c(-c3ccnc(Br)c3)[nH]2)cc1,62.1%,27.9%,54.1%,56.6%,-4.89% (active),72.6%,27.8%,52.6%,58.5%,48.9%,51%,73.7%,3.12% (active),56.2%,47%,23.7%,61.2%,23.7%,38%,58.7%
COc1cc(C2=NN(C(C)=O)C(c3ccc(N4CCOCC4)cc3)C2)cc(OC)c1OC (stereo unspecified),107%,114%,94.4%,92%,108%,99%,101%,102%,103%,84.1%,107%,109%,96%,98.6%,104%,106%,97.7%,87.8%,98.1%,–
CC1CCN(S(=O)(=O)c2ncsc2-c2ccccc2)CC1,92%,72.7%,78.7%,92%,9.28% (active),82.9%,30.7%,44.3%,106%,83.5%,79%,88.5%,55.6%,83%,57.9%,80.8%,96.8%,96.5%,–,–
COc1ccc(C(=O)c2c(N)c(C#N)cn2-c2cccc(OC)c2)cc1,50.6%,14.5%,40.5%,39.2%,17.3%,64.6%,-25.5% (active),-5.54% (active),47.5%,10.3%,19.8%,7.88% (active),-23.4% (active),26.8%,33.8%,33.9%,35.1%,18.8%,37.9%,–
C/C(=N/Nc1nc(N/N=C(/C)c2ccc([N+](=O)[O-])cc2)nc(N2CCOCC2)n1)c1ccc([N+](=O)[O-])cc1,81%,79.7%,69.4%,43.5%,69.2%,96%,66.5%,15.5%,99.2%,74.5%,66.1%,80.6%,80.6%,63.1%,92.6%,76.6%,67.1%,85.3%,38.9%,83.8%
CCc1ccc(NC(=O)N[C@@H](Cc2cc(F)cc(F)c2)C(=O)N[C@@H]2C(=O)N3CCC[C@H]3C(=O)N3CCO[C@H](C)[C@H]3C(=O)N[C@@H](CO)C(=O)N3C[C@H](C)C[C@H]3C(=O)O[C@H]2C)c(F)c1,26.4%,21.5%,40.8%,33.3%,-5.23% (active),32.4%,12.6%,39.9%,12.9%,24%,15.8%,30.5%,20.3%,26.9%,29%,17.3%,-2.9% (active),26.3%,20.4%,–
COc1ccc(CN2C(=O)/C(=C/c3nc(CO)cs3)SC2=S)cc1,96.5%,52.6%,93.2%,79.5%,95.3%,98.8%,106%,70.1%,93.6%,86.4%,64.2%,107%,91.7%,93.8%,94%,86.5%,97.9%,73.4%,42.8%,107%
